Laboratory results taken from PubChem BioAssay (Tox21).
Values joined by “and” are separate entries in the source; they are usually repeats but may differ in a detail not shown here. Equal values may be shown once. Results filed as inconclusive are left out. More than one record can exist for a structure, and the calls need not agree. Active and inactive are the calls of the source. Unless noted, calls come from the whole dose curve; as a rule, active = well fitted curve in the direction sought with a large enough effect in the repeat runs; inconclusive = weak or mixed curves; inactive = no such curve, though single readings can be large; an effect the other way counts as inactive or inconclusive.

Key:
[1] = qHTS assay to identify small molecule agonists of the estrogen receptor alpha (ER-alpha) signaling pathway in the presence of an antagonist - cell viability counter screen (AID 1259386);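 note: cells exposed to compounds for 22 h at 37 °C before the viability read; nearly all actives have a fitted effect of over 30% in size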; note: potency is the fitted concentration of half-maximal effect; for activity change, negative = cytotoxicity: series mostly up to about 92 µM
Outline: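 Using estrogen-depleted VM7Luc4E2 cells, the 15-concentration compound series was applied together with 10.0nM ICI-182,780 and incubated 22hr at 37C/5% CO2. Cell viability was then scored by CellTiter-Fluor.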

[2] = target: Progesterone receptor (Homo sapiens) (UniProt P06401); assay: qHTS assay to identify small molecule agonists of the progesterone receptor (PR) signaling pathway (AID 1346784; calls by dose curve; note: nearly all actives have a fitted effect of over 30% in size)
Progesterone receptor (Homo sapiens), sequence (P06401 whole entry, looked up): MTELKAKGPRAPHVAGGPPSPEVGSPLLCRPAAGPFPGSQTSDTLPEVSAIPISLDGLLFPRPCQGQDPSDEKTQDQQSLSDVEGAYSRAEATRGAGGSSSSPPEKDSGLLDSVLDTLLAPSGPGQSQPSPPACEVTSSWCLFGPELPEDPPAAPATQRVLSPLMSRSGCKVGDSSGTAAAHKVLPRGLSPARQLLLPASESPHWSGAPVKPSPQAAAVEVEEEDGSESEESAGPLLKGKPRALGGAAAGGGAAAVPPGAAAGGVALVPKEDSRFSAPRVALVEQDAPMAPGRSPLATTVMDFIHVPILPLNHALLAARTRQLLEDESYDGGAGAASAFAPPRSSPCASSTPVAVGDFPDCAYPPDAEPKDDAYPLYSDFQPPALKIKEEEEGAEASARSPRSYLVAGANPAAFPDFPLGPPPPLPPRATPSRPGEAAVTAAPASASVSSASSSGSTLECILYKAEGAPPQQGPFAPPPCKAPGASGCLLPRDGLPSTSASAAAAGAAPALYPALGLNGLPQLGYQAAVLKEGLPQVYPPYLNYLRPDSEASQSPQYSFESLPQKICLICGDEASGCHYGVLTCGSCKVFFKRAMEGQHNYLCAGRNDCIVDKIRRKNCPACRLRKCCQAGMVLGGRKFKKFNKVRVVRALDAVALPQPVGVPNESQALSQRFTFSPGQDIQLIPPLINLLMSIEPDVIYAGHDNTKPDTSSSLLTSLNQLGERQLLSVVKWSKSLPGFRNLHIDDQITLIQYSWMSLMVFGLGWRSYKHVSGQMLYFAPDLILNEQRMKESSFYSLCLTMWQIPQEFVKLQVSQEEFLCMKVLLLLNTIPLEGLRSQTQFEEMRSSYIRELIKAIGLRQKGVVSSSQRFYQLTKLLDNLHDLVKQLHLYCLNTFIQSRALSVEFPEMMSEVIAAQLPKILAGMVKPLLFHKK
Outline: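 PR-UAS-bla HEK 293T cells (beta-lactamase reporter under UAS) in 2% charcoal-stripped FBS, dosed with 23 nL compound after 6 hr, incubated 16hr at 37C. LiveBLAzer B/G FRET substrate added, fluorescence read after 2 hours.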

[3] = target: Progesterone receptor (Homo sapiens) (UniProt P06401); assay: qHTS assay to identify small molecule antagonists of the progesterone receptor (PR) signaling pathway (AID 1346795; active = well fitted inhibition curve with a large enough effect in the signal ratio in the repeat runs, not every such curve was filed as active; the % refers to the signal ratio)
Outline: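 PR-UAS-bla HEK293T cells with beta-lactamase reporter under UAS control, in 2% charcoal-stripped FBS, treated with compounds plus 1 nM promegestone (R5020, final) for 16 hr at 37C. Read-out: FRET beta-lactamase substrate fluorescence after 2 hr at room temperature.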

[4] = qHTS assay to identify small molecule antagonists of the progesterone receptor (PR) signaling pathway - cell viability counter screen (AID 1346798); note: series mostly up to about 92 µM; nearly all actives have a fitted effect of over 50% in size
Outline: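 PR-UAS-bla HEK293T cells, 3,000/well in 2% charcoal-stripped FBS medium, dosed with compounds plus R5020 agonist and incubated 16 h at 37C. Viability then measured in the same wells by CellTiter-Glo luminescence after 30 min at RT.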

[5] = qHTS assay to identify small molecule agonists of the progesterone receptor (PR) signaling pathway - cell viability counter screen (AID 1346799; calls by dose curve; note: nearly all actives have a fitted effect of over 45% in size)
Outline: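 Counter screen in the PR-UAS-bla HEK293T wells (2% charcoal-stripped FBS, 16 h compound exposure at 37 C) after the bla read. CellTiter-Glo added, 30 min at room temperature, luminescence read as cell viability.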

[6] = qHTS assay to identify small molecule antagonists of the TGF-beta/Smad signaling pathway - cell viability counter screen (AID 1346824); note: nearly all actives have a fitted effect of over 50% in size
Outline: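 Cytotoxicity counter-screen run in the same wells as the beta-lactamase Smad reporter read: CellTiter-Glo luminescence after 30 min at room temperature. HEK 293T SBE-bla cells had 5 hr compound exposure at 37 C with TGF-beta1 (0.25 ng/mL stock).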

[7] = qHTS assay to identify small molecule agonists of the TGF-beta/Smad signaling pathway - cell viability counter screen (AID 1346829); note: top concentration of the series differs between compounds; nearly all actives have a fitted effect of over 45% in size
Outline: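 Compound-treated SBE-bla HEK 293T cells (5 hr, 37 C) were assessed for viability with CellTiter-Glo in parallel with the reporter read.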

[8] = qHTS assay to identify small molecule agonists of the TGF-beta/Smad signaling pathway (AID 1346859; active = well fitted activation curve with a large enough effect in the signal ratio in the repeat runs, not every such curve was filed as active; the % refers to the signal ratio; note: series mostly up to about 77 µM)
Outline: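 SBE-bla HEK293T cells plated overnight, then compound exposure for 5 h at 37 C. Beta-lactamase reporter read with LiveBLAzer B/G FRET substrate after 2 h at room temperature, fluorescence at 405 nm excitation, 460/530 nm emission.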

[9] = Human pregnane X receptor (PXR) small molecule agonists, qHTS cell viability counter screen (AID 1346977); note: nearly all actives have a fitted effect of over 50% in size
Outline: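 PXR-Luc HepG2 cells (2,000/well, 5% charcoal-stripped FBS) preincubated 5 hr, then exposed to compounds 24 hr at 37 C. Viability read in the same wells by CellTiter-Fluor fluorescence, reagent added at 23 hr, 1 hr incubation.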

[10] = Caspase-3/7 induction in HepG2 cells by small molecules, qHTS assay (AID 1346978); note: nearly all actives have a fitted effect of over 15% in size
Outline: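 Caspase-3/7 induction was measured by Caspase-Glo 3/7 luminescence (30 min, room temperature) after a 17 hr compound exposure of wild-type HepG2 cells seeded at 2,000 per well and pre-incubated 5 hr.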

[11] = Caspase-3/7 induction in CHO-K1 cells by small molecules, qHTS cell viability counter screen (AID 1346979); note: nearly all actives have a fitted effect of over 35% in size
Outline: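 Wild-type CHO-K1 cells (1,500/well) treated with compound after 5 h plating; after 16 h at 37C, viability read as CellTiter-Fluor fluorescence following 1 h reagent incubation, in the same wells as the caspase read.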

[12] = Caspase-3/7 induction in CHO-K1 cells by small molecules, qHTS assay (AID 1346980); note: nearly all actives have a fitted effect of over 15% in size
Outline: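 Luminescent Caspase-Glo 3/7 read (30min, room temperature) quantified apoptosis induction. Cells were wild-type CHO-K1, treated with compound for 17hr at 37 C and 5% CO2.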

[13] = Caspase-3/7 induction in HepG2 cells by small molecules, qHTS cell viability counter screen (AID 1346981); note: nearly all actives have a fitted effect of over 30% in size; note: potency is the fitted concentration of half-maximal effect; for activity change, negative = cytotoxicity: series mostly up to about 92 µM
Outline: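 After a 5-hr attachment period at 37 C and 5% CO2, wild-type HepG2 cells received compounds in DMSO. Sixteen hours later CellTiter-Fluor was dispensed and the fluorescent signal quantified after a further hour.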

[14] = target: Nuclear receptor subfamily 1 group I member 2 (Homo sapiens) (UniProt O75469); assay: Human pregnane X receptor (PXR) small molecule agonists, qHTS assay (AID 1346982); note: nearly all actives have a fitted effect of over 35% in size; note: potency is the fitted concentration of half-maximal effect
Nuclear receptor subfamily 1 group I member 2 (Homo sapiens), sequence (O75469 whole entry, looked up): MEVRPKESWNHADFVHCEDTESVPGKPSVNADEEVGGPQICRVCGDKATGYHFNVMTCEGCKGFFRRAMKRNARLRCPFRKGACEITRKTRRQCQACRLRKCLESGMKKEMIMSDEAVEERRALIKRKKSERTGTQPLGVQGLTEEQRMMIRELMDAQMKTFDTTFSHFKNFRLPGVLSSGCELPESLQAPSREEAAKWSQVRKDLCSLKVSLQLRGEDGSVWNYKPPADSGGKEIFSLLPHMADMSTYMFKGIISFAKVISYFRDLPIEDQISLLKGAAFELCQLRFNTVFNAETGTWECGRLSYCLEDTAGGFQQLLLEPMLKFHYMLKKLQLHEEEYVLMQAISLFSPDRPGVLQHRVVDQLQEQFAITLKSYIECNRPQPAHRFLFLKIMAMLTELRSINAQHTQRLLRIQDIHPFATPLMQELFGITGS
Outline: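 Tox21 qHTS; PXR-Luc HepG2; compounds pinned from DMSO; 24 hr, 37 C; ONE-Glo luciferase detection, 30 min room temperature.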

[15] = target: Cytochrome P450 2D6 (Homo sapiens) (UniProt P10635); assay: Cytochrome P450 Family 2 Subfamily D Member 6 (CYP2D6) small molecule antagonists: luciferase reporter qHTS assay (AID 1671196); note: nearly all actives have a fitted effect of over 50% in size; note: potency is the fitted concentration of half-maximal effect; for activity change, negative = inhibition: series mostly up to about 120 µM
Cytochrome P450 2D6 (Homo sapiens), sequence (P10635 whole entry, looked up): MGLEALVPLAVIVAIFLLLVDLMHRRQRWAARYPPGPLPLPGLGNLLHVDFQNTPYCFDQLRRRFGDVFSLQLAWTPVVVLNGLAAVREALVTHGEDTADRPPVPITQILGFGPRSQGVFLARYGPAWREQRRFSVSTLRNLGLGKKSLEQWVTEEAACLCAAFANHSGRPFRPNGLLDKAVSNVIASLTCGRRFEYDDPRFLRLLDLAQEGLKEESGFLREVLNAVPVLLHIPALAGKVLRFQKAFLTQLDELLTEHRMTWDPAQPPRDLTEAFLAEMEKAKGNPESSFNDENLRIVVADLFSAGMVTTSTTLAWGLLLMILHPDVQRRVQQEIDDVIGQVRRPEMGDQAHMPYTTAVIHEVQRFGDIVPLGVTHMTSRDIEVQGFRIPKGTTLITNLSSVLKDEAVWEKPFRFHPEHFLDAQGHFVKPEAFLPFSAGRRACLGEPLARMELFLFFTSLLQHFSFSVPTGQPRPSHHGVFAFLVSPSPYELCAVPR
Outline: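 Room-temperature luminescent CYP2D6 activity assay: compound preincubated 10 min with enzyme–substrate mix, NADPH-initiated reaction 1 h, detection reagent 20 min before reading.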

[16] = target: Thyrotropin-releasing hormone receptor (Homo sapiens) (UniProt P34981); assay: qHTS assay to identify small molecule antagonists of the thyrotropin-releasing hormone receptor (TRHR) signaling pathway (AID 1346877; active = well fitted inhibition curve with a large enough effect in the repeat runs, not every such curve was filed as active; note: series mostly up to about 51 µM)
Thyrotropin-releasing hormone receptor (Homo sapiens), sequence (P34981 whole entry, looked up): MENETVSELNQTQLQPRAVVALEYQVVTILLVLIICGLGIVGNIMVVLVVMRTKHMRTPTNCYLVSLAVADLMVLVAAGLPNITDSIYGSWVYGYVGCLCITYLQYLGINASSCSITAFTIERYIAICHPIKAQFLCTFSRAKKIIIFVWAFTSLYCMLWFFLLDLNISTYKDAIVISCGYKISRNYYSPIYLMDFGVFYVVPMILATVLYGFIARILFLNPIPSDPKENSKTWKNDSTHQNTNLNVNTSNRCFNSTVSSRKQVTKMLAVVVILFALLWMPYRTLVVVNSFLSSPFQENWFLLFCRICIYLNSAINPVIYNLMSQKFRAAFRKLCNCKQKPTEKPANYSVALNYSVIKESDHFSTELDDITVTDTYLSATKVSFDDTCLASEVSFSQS
Outline: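 Calcium signal in dye-loaded TRHR/HEK293 cells; compounds added 5 min before TRH (1 nM final); fluorescence monitored 3 min at 1 s steps.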

[17] = target: Thyrotropin-releasing hormone receptor (Homo sapiens) (UniProt P34981); assay: qHTS assay to identify small molecule agonists of the thyrotropin-releasing hormone receptor (TRHR) signaling pathway (AID 1346891; calls by dose curve; note: series mostly up to about 58 µM)
Outline: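 HEK293 cells expressing TRHR plated 18 h at 37 C/5% CO2, calcium dye-loaded 2 h at 37 C, then compound added (agonist mode); kinetic calcium fluorescence read 3 min at 1 s intervals; 15 concentrations in triplicate.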
% is set by controls: 0 for no effect and ±100 for the full control effect.

C[Si](C)(C)N[Si](C)(C)C
60.6 µM (active) and inactive: Potency [14]
inactive: Potency [1] | Potency [2] | Potency [3] | Potency [4] | Potency [5] | Potency [6] | Potency [7] | Potency [8] | Potency [9] | Potency [10] | Potency [11] | Potency [12] | Potency [13] | Potency [15]

COC(=O)CCCCC(=O)OC
inactive: Potency [1] | Potency [2] | Potency [3] | Potency [4] | Potency [5] | Potency [6] | Potency [7] | Potency [8] | Potency [9] | Potency [10] | Potency [11] | Potency [12] | Potency [13] | Potency [14]

COC(=O)OC
inactive: Potency [1] | Potency [2] | Potency [3] | Potency [4] | Potency [5] | Potency [6] | Potency [7] | Potency [9] | Potency [10] | Potency [11] | Potency [12] | Potency [13] | Potency [14]

Cc1ncc(CO)c(CO)c1O
inactive: Potency [1] | Potency [2] | Potency [3] | Potency [4] | Potency [5] | Potency [6] | Potency [7] | Potency [8] | Potency [16] | outcome [17] | Potency [9] | Potency [10] | Potency [11] | Potency [12] | Potency [13] | Potency [14] | Potency [15]

C[n+]1ccn(CCO)c1
inactive: Potency [1] | Potency [2] | Potency [3] | Potency [4] | Potency [5] | Potency [6] | Potency [7] | outcome [17] | Potency [9] | Potency [10] | Potency [11] | Potency [12] | Potency [13] | Potency [14]

CN1CCCC1=O
inactive: Potency [1] | Potency [2] | Potency [3] | Potency [4] | Potency [5] | Potency [6] | Potency [7] | Potency [16] | outcome [17] | Potency [9] | Potency [10] | Potency [11] | Potency [12] | Potency [13] | Potency [15]
63.2 µM (active) and inactive: Potency [14]

COc1ccc2cc3[n+](cc2c1OC)CCc1cc2c(cc1-3)OCO2
active: Potency [1] 27.5 µM and 26.6 µM | Potency [13] 54.9 µM | Potency [15] 180 nM and 2.19 µM
inactive: Potency [2] | Potency [3] | Potency [4] | Potency [6] | Potency [7] | Potency [8] | Potency [16] | Potency [9] | Potency [10] | Potency [11] | Potency [12] | Potency [14]

CCCCCCCCCCCC(=O)N(C)CC(=O)O
inactive: Potency [1] | Potency [2] | Potency [3] | activity change, negative = cytotoxicity [4] 0.0198% [at 8.39 µM] | Potency [5] | Potency [6] | Potency [7] | Potency [8] | Potency [9] | Potency [10] | Potency [11] | Potency [13] | activation [14] -3.89% [at 8.39 µM] | activity change, negative = inhibition [15] -25.2% [at 10.5 µM]
active: Potency [14] 59.2 µM
